From PubChem BioAssay (EPA / NIEHS) come the findings set out here.

Experiment [1] is described as follows: ATG_GLI_CIS: Attagene CIS-FACTORIAL HepG2 Assay for human Zinc Finger Protein GLI1 (AID 2282945). The settings on record: HepG2, Attagene cis-factorial reporter mRNA, GLI element; actives raise or lower the signal. A digest of the protocol: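 HepG2 cells transiently transfected with cis-promoter multiplexed reporter units report endogenous transcription factor activity. After 24 h chemical exposure, reporter mRNA was quantified by RT-PCR, 6-FAM labelling, HpaI digestion and capillary electrophoresis, with bidirectional fitting against DMSO.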

The nature of experiment [2]: ATG_GRE_CIS: Attagene CIS-FACTORIAL HepG2 Assay for human Glucocorticoid Response Elements (GRE) (AID 2282947). As to conditions: HepG2 GRE cis-reporter, Attagene multiplex mRNA; actives raise or lower the signal. A digest of the protocol:
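Cells (HepG2) bearing transfected cis-promoter reporter transcription units were treated with chemical for 24 hours. Reporter mRNA was measured via RT-PCR with capillary electrophoresis, and activity was fitted in both directions relative to DMSO.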

A short description of experiment [3]: ATG_ISRE_CIS: Attagene CIS-FACTORIAL HepG2 Assay for human Interferon Regulatory Factor 1 (IRF1) binding to an Interferon-Stimulated Response Element (ISRE) (AID 2282948). The settings on record: HepG2 ISRE cis-reporter (Attagene), mRNA transcription readout; actives raise or lower the signal. A digest of the protocol: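 Uses HepG2 liver cells transfected with cis-regulated reporters and measures mRNA 24 h post-dosing through RT-PCR, primer-extension labelling and capillary electrophoresis, with DMSO as negative control.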

A short description of experiment [4]: ATG_M_32_CIS: Attagene CIS-FACTORIAL HepG2 Assay for M32 Transcription Factor (Internal Marker) (AID 2282949).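 Note: background control marker of the multiplexed CIS panel rather than a real target.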 As to conditions: HepG2 Attagene cis-factorial M32 reporter, mRNA; actives raise or lower the signal. In a few lines:
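HepG2 transfectants (cis-regulated reporter transcription units) dosed 24 h. Reporter mRNA by RT-PCR plus CE, analysed as gain or loss relative to DMSO.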

The nature of experiment [5]: ATG_M_06_CIS: Attagene CIS-FACTORIAL HepG2 Assay for M06 Transcription Factor (Internal Marker) (AID 2282950). As to conditions: HepG2 Attagene CIS-FACTORIAL M06 internal marker reporter; actives raise or lower the signal. In a few lines: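 HepG2 cells transiently transfected with cis-regulated multiple reporter transcription units were exposed to chemical for 24 h; reporter mRNA was quantified by RT-PCR, 6-FAM primer labelling, HpaI digestion and capillary electrophoresis, fitted bidirectionally against DMSO.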

For experiment [6], the target named is Hypoxia-inducible factor 1-alpha (Homo sapiens) (UniProt Q16665). The experiment is described as follows: ATG_HIF1a_CIS: Attagene CIS-FACTORIAL HepG2 Assay for human Hypoxia Inducible Factor 1 (HIF1A) (AID 2282951). As to conditions: HepG2 Attagene cis-factorial HIF1a reporter transcription; actives raise or lower the signal. In a few lines:
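Endogenous-TF cis reporter readout, human HepG2 cells, 24 h incubation; mRNA detected via RT-PCR and capillary electrophoresis fluorescence; DMSO-normalised bidirectional fitting.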

Experiment [7] deals with Hepatocyte nuclear factor 6 (Homo sapiens) (UniProt Q9UBC0). Kind of experiment: ATG_HNF6_CIS: Attagene CIS-FACTORIAL HepG2 Assay for human Hepatocyte Nuclear Factor 6 (HNF6) (AID 2282952). As to conditions: HepG2 Attagene cis-factorial HNF6 reporter transcription; actives raise or lower the signal. In a few lines:
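Readout: fluorescent reporter-transcript fragments resolved by capillary electrophoresis after RT-PCR, reflecting endogenous factor activity in transfected HepG2. Exposure 24 h. Gain or loss of signal fitted bidirectionally against DMSO.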

In experiment [8] the target is Heat shock factor protein 1 (Homo sapiens) (UniProt Q00613). Kind of experiment: ATG_HSE_CIS: Attagene CIS-FACTORIAL HepG2 Assay for human Heat Shock Transcription Factor 1 (HSE) (AID 2282953). The settings on record: HepG2 HSE cis-reporter, Attagene RNA transcription; actives raise or lower the signal. A digest of the protocol:
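HepG2 cells transiently transfected with multiple reporter transcription units under cis-regulatory promoter control, measuring endogenous transcription factor activity. After 24 h chemical exposure, reporter mRNA quantified by RT-PCR, fluorescent labelling, HpaI digestion and capillary electrophoresis; bidirectional fit versus DMSO.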

Experiment [9] in a line: ATG_MRE_CIS: Attagene CIS-FACTORIAL HepG2 Assay for human Metal Responsive Element (MRE) (AID 2282954). The settings on record: HepG2 MRE cis-reporter transcription, Attagene multiplex; actives raise or lower the signal. A digest of the protocol:
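Cells were transfected with cis-promoter reporter transcription units, then dosed for 24 h. RNA was reverse-transcribed, amplified, fluorescently labelled and resolved by capillary electrophoresis, and activity was fitted in both directions relative to DMSO.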

The nature of experiment [10]: ATG_PBREM_CIS: Attagene CIS-FACTORIAL HepG2 Assay for human Phenobarbital-responsive Enhancer Module (PBREM) (AID 2282955). The settings on record: HepG2 PBREM cis-reporter, Attagene multiplexed transcription; actives raise or lower the signal. In a few lines:
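Readout: reporter mRNA, fluorescent RT-PCR fragments separated by capillary electrophoresis. System: HepG2 transiently transfected with cis-regulated reporter units. Exposure: 24 h. Analysis: bidirectional, DMSO baseline.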

Experiment [11] has as its target Paired box protein Pax-6 (Homo sapiens) (UniProt P26367). The experiment is described as follows: ATG_Pax6_CIS: Attagene CIS-FACTORIAL HepG2 Assay for human Paired Box 6 (PAX6) (AID 2282956). The settings on record: HepG2 CIS-FACTORIAL PAX6 reporter transcription, RNA readout; actives raise or lower the signal. In a few lines:
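DMSO-referenced bidirectional fits of reporter mRNA fluorescence; HepG2 with transient cis-promoter MRTUs, 24 h post-dose, RT-PCR plus capillary electrophoresis detection.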

Experiment [12] in a line: ATG_PXRE_CIS: Attagene CIS-FACTORIAL HepG2 Assay for human Pregnane X Receptor Element (PXRE) (AID 2282957). As to conditions: HepG2 Attagene CIS-FACTORIAL PXRE reporter, mRNA; actives raise or lower the signal. In a few lines:
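Read-out: fluorescence of reporter-specific RT-PCR products resolved by capillary electrophoresis, fitted bidirectionally relative to DMSO. Human HepG2 liver cells carried transfected cis-promoter reporter units and were exposed to chemicals for 24 h.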

Experiment [13] in a line: ATG_PPRE_CIS: Attagene CIS-FACTORIAL HepG2 Assay for human Peroxisome Proliferator-activated Response Element (PPRE) (AID 2282958). The settings on record: HepG2 PPRE cis-element reporter, Attagene transcription factor profiling; actives raise or lower the signal. In a few lines: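 After human HepG2 hepatoma cells were transiently transfected with cis-promoter reporter constructs, they were exposed to test chemicals for 24 hours. Reporter RNA was then reverse-transcribed, PCR-amplified, FAM-labeled, HpaI-digested and quantified by capillary electrophoresis.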

Experiment [14] can be described thus: ATG_RORE_CIS: Attagene CIS-FACTORIAL HepG2 Assay for human RAR-related Orphan Receptor Element (RORE) (AID 2282959). As to conditions: HepG2 Attagene cis-factorial RORE reporter, mRNA; actives raise or lower the signal. A digest of the protocol:
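Measured here: transcript induction of a cis-regulated reporter in HepG2 cells transiently transfected via FuGene 6. After 24 h, RNA was processed by RT-PCR and fluorescent capillary electrophoresis; DMSO defined baseline activity.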

Experiment [15] can be described thus: ATG_Sox_CIS: Attagene CIS-FACTORIAL HepG2 Assay for human SRY-box transcription factor (SOX) (AID 2282960). As to conditions: HepG2 Attagene cis-factorial SOX reporter, mRNA; actives raise or lower the signal. A digest of the protocol: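 Using transiently transfected HepG2 cells, reporter transcription driven by cis elements was assessed 24 h after dosing. Signal was fluorescence of capillary-separated RT-PCR products, with DMSO defining baseline activity.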

The target in experiment [16] is Transcription factor Sp1 (Homo sapiens) (UniProt P08047). The experiment is described as follows: ATG_Sp1_CIS: Attagene CIS-FACTORIAL HepG2 Assay for human Specificity Protein 1 (Sp1) (AID 2282961). As to conditions: HepG2 Sp1 cis-reporter transcription, actives raise or lower the signal. A digest of the protocol: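 After transient transfection of HepG2 cells with cis-promoter reporter units and 24 h chemical treatment, reporter transcripts were quantified by RT-PCR and capillary electrophoresis fluorescence. Gain- and loss-of-signal fitted against DMSO.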

A short description of experiment [17]: ATG_SREBP_CIS: Attagene CIS-FACTORIAL HepG2 Assay for human Sterol Regulatory Element Binding (SREBP) (AID 2282962). The settings on record: HepG2 Attagene cis-factorial SREBP reporter, mRNA; actives raise or lower the signal. A digest of the protocol: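 In this cis-format assay, HepG2 liver cells express reporters controlled by promoter elements responsive to native transcription factors. Exposure lasts 24 h; reporter mRNA fluorescence from capillary electrophoresis gives the signal, fitted bidirectionally against DMSO.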

The target in experiment [18] is Signal transducer and activator of transcription 3 (Homo sapiens) (UniProt P40763). Kind of experiment: ATG_STAT3_CIS: Attagene CIS-FACTORIAL HepG2 Assay for human Signal Transducer and Activator of Transcription 3 (STAT3) (AID 2282963). As to conditions: HepG2, Attagene cis-factorial STAT3 reporter transcription; actives raise or lower the signal. A digest of the protocol:
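HepG2, MRTU-transfected, 24 h dosing. RNA → RT → PCR → FAM label → HpaI → CE. Bidirectional fit vs DMSO.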

A short description of experiment [19]: ATG_TA_CIS: Attagene CIS-FACTORIAL HepG2 Assay for human TA Basal Promoter (AID 2282964). As to conditions: HepG2 Attagene CIS-factorial TA basal promoter reporter; actives raise or lower the signal. A digest of the protocol:
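HepG2 cells transiently transfected with multiplexed cis-promoter reporter units, dosed 24 h. Reporter mRNA measured by RT-PCR, 6-FAM labelling, HpaI digestion and capillary electrophoresis; bidirectional fit versus DMSO baseline, serving as background control.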

For experiment [20], the target named is Bile acid receptor (Homo sapiens) (UniProt Q96RI1). The experiment is described as follows: ATG_IR1_CIS: Attagene CIS-FACTORIAL HepG2 Assay for human Nuclear Receptor Subfamily 1 Group H Member 4 (NR1H4), IR1 submotif (AID 2282946). The settings on record: IR1 reporter transcription, actives raise or lower the signal. In a few lines: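 Readout: reporter transcript levels by RT-PCR with fluorescent capillary electrophoresis, from HepG2 cells transiently transfected with multiplexed cis-regulated reporters and dosed 24 h. Gain- or loss-of-signal fitted versus DMSO negative control.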

Calls of active or inactive are those of the source. Rule for the calls: active = hit-call score of the fitted dose curve at least 0.9, where 1 is the maximum; inactive = score below 0.9.

Chain of Bile acid receptor (Homo sapiens) (Q96RI1 whole entry, looked up): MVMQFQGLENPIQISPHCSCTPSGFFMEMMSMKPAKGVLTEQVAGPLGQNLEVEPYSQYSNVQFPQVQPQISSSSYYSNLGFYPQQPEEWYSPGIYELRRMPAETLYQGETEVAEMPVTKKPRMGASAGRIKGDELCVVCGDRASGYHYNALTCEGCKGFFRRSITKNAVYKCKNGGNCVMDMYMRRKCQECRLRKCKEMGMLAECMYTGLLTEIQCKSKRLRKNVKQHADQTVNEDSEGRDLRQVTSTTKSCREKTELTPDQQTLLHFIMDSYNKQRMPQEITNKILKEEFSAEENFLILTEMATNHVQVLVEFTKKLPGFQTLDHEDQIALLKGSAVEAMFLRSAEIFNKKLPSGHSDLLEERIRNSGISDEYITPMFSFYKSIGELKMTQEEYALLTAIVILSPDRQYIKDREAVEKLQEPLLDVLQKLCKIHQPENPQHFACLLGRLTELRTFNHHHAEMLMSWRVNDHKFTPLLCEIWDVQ
Chain of Paired box protein Pax-6 (Homo sapiens) (P26367 whole entry, looked up): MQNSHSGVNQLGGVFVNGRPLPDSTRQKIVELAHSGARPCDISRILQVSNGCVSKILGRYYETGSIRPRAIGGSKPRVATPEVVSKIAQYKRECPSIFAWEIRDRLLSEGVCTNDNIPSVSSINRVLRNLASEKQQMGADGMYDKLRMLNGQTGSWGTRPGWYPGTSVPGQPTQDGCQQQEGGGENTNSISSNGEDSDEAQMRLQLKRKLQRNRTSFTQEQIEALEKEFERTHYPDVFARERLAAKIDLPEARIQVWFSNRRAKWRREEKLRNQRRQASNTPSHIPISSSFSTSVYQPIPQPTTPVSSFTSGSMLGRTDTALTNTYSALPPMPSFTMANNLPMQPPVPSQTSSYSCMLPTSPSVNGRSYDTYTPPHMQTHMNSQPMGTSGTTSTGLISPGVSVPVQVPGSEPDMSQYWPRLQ
Chain of Hepatocyte nuclear factor 6 (Homo sapiens) (Q9UBC0 whole entry, looked up, the tested form may be a part): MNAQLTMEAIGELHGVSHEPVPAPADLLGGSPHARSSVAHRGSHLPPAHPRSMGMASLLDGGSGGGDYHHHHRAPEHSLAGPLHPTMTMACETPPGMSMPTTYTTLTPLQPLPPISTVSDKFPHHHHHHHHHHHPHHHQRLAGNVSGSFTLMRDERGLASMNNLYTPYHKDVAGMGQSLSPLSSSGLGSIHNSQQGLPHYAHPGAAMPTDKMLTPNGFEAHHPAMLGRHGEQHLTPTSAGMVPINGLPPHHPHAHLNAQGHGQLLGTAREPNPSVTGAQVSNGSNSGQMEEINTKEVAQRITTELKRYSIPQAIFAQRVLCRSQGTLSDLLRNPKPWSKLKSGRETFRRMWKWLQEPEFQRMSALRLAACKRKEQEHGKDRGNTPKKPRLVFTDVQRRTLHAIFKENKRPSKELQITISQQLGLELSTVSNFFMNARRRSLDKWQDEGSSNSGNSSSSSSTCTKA
Chain of Signal transducer and activator of transcription 3 (Homo sapiens) (P40763 whole entry, looked up): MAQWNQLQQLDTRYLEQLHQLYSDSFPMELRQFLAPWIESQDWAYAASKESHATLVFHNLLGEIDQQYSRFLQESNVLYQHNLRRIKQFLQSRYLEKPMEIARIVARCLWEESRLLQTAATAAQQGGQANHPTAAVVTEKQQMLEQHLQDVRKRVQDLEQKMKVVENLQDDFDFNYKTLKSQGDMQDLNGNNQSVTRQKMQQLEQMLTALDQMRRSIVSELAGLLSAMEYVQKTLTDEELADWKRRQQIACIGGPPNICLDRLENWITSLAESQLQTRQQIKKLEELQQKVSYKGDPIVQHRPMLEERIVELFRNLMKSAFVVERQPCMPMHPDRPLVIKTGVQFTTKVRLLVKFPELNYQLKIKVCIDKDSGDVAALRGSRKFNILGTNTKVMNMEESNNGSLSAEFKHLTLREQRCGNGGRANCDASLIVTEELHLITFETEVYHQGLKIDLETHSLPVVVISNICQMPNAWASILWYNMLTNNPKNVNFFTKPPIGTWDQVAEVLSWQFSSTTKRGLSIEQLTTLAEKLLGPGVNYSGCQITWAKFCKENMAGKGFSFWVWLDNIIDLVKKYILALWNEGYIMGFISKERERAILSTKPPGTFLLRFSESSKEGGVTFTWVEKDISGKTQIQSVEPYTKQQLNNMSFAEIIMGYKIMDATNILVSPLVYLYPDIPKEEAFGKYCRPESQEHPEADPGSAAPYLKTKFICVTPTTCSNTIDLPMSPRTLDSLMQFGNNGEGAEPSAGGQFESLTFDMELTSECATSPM
Chain of Heat shock factor protein 1 (Homo sapiens) (Q00613 whole entry, looked up): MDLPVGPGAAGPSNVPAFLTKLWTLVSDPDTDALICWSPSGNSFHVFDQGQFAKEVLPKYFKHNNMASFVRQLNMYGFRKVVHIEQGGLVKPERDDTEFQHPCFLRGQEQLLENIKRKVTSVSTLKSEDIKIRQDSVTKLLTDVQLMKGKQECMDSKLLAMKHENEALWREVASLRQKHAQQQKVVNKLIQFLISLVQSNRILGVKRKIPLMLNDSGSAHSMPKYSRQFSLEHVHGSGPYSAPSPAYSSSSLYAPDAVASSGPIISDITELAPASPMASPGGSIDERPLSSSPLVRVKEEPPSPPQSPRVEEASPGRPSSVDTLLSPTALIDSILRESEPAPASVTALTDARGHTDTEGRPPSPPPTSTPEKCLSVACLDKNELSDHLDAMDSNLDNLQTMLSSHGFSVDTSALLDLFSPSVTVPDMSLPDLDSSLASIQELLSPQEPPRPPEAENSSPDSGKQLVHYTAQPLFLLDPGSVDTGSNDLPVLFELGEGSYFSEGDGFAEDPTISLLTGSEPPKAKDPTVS
Chain of Hypoxia-inducible factor 1-alpha (Homo sapiens) (Q16665 whole entry, looked up): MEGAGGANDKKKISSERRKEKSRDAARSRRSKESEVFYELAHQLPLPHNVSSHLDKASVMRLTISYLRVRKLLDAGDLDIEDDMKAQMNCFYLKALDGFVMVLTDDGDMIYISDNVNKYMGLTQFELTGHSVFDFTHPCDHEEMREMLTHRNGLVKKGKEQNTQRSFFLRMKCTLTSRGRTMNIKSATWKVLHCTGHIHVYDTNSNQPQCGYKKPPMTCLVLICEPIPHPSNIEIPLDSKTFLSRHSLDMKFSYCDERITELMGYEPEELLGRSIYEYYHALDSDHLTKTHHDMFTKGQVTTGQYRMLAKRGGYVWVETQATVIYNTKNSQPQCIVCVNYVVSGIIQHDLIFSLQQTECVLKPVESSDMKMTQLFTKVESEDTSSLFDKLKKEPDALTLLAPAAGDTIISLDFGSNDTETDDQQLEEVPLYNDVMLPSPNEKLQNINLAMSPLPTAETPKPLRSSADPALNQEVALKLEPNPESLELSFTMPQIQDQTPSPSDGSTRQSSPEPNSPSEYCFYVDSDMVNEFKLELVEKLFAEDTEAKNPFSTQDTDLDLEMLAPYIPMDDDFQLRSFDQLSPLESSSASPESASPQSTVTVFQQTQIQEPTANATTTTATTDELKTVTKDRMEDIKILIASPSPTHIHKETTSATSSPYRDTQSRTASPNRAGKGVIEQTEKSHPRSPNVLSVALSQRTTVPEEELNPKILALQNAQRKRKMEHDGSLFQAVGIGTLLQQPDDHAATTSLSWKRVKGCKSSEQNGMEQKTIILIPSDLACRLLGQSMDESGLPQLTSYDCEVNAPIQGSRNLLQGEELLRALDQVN
Chain of Transcription factor Sp1 (Homo sapiens) (P08047 whole entry, looked up): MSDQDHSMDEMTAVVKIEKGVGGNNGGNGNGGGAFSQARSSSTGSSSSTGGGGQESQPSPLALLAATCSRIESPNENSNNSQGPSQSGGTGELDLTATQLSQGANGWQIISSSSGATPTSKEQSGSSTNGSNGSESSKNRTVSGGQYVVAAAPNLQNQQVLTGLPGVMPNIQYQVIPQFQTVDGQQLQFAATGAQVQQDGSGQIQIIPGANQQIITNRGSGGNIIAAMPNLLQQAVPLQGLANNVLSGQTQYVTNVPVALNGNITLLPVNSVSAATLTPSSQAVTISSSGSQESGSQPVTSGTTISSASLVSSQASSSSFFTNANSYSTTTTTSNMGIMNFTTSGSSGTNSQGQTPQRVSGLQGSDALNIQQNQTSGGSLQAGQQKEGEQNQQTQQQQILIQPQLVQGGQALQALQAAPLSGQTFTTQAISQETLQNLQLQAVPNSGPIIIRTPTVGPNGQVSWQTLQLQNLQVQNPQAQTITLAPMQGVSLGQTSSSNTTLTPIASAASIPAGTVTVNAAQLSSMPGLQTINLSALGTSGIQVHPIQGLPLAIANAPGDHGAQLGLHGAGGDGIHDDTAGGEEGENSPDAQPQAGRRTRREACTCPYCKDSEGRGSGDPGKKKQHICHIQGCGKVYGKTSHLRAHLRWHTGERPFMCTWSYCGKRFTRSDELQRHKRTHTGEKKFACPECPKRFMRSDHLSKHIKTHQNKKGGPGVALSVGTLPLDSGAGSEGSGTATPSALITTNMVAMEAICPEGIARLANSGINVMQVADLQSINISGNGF

Take `CC(C)CC(=O)OCc1ccccc1`: the call in experiment [1], in experiment [2], in experiment [3], in experiment [4], in [5] and in [6] was inactive. Further, the outcome in experiment [7], in experiment [8], in experiment [9], in experiment [10], in experiment [11] and in experiment [12] was inactive. In addition, the call in [13], in experiment [14], in experiment [15], in [16], in [17] and in experiment [18] was inactive. Further, the compound was classed as inactive in experiment [19].

Turning to `CC(C)OC(=O)c1ccccc1`, the compound was classed as inactive in experiment [1], in experiment [2], in [3], in experiment [4], in experiment [5] and in [6]. For the same compound, the outcome in [7], in [8], in [9], in experiment [10], in experiment [11] and in experiment [12] was inactive. Further, the compound was classed as inactive in [14], in experiment [15], in [16], in experiment [17] and in experiment [18].

As to `O=C(O)CCC(=O)O`, the compound was classed as inactive in [1], in experiment [20], in experiment [3], in [5], in [6] and in [7]. Further, the compound was called inactive in [8], in [9], in experiment [10], in [11], in experiment [13] and in experiment [15]. Further, the compound was called inactive in experiment [16], in experiment [17], in [18] and in experiment [19].

For `C=CC(C)(CCC=C(C)C)OC(=O)C=Cc1ccccc1` (configuration not stated), the compound was classed as inactive in experiment [1], in [20], in experiment [3], in [5], in experiment [6] and in [7]. Moreover, the outcome in experiment [8], in experiment [9], in experiment [10], in experiment [11], in [15] and in experiment [16] was inactive. Also, the compound was classed as inactive in experiment [17], in [18] and in experiment [19]. Also, in experiment [12], the concentration at half-maximal activity (AC50) – broadly, the midpoint of the concentration-response curve, whichever way the signal moves – is 1.82 µM (active).

As to `N#Cc1ccc(C(c2ccc(C#N)cc2)n2cncn2)cc1`, the outcome in experiment [1], in [20], in experiment [3], in experiment [4], in [5] and in [6] was inactive. The compound was called inactive in [7], in experiment [8], in experiment [11], in experiment [12], in experiment [13] and in [15]. Further, the outcome in [16], in experiment [17], in [18] and in [19] was inactive.

Take `Oc1ccccc1Cc1ccccc1O`: the outcome in experiment [1], in experiment [2], in experiment [4], in [5], in experiment [7] and in [8] was inactive. Also, the outcome in [10], in experiment [13], in experiment [14], in experiment [15], in experiment [16] and in [18] was inactive. Besides, in [19], the compound was classed as inactive. The AC50 is 149 µM (active) in [3]; 134 µM (active) in experiment [6]; 124 µM (active) in [9]; 100 µM (active) in experiment [11]; 26.3 µM (active) in experiment [12]; 64.5 µM (active) in [17].

On to `COc1cc(C)ccc1O`, for which the outcome in experiment [1], in experiment [2], in [3], in experiment [4], in experiment [5] and in experiment [6] was inactive. Moreover, the outcome in experiment [7], in experiment [8], in experiment [9], in experiment [10], in experiment [11] and in experiment [12] was inactive. Besides, the compound was classed as inactive in [13], in experiment [14], in experiment [15], in experiment [16], in [17] and in experiment [18]. In addition, in experiment [19], the result was inactive.
